Sampled rows, rich in hits. Any-hit rate of the full collection: about 19%.
DT40 TDP1 no CPT: qHTS for Inhibitors of human tyrosyl-DNA phosphodiesterase 1 (TDP1): qHTS in cells in absence of CPT; DT40 Tdp1-/- hTDP1 cells, no CPT, ATP luminescence, 48 h; Potency, µM (highest dose often 46.2 µM), inactives show at the highest dose activity change, negative = growth inhibition, usual class: inhibitors; hit rate 15% among 420,000; AID 686978, 2013; further: potency means the concentration at half of the fitted maximal effect; nearly all actives have a fitted effect of over 55% in size
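Seeded 400 DT40-hTDP1 cells/well (vehicle DMSO, no 20 nM CPT); pinned compounds; ≥48 hr at 37 °C; CellTiter-Glo luminescence as viability measure.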
HT1080-NT tox: kills 2HG-producing HT-1080-NT fibrosarcoma cells; HT-1080-NT fibrosarcoma viability, CellTiter-Glo ATP luminescence, 48 h; Potency, µM (series often up to 46.1 µM), for inactives: at the top dose activity, negative = less viability, most hits filed as cytotoxic; hit rate 1.6% among 360,000; AID 686970;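 further: NT is the 2HG producing partner of a matched IDH1 knockdown line; potency means the concentration at half of the fitted maximal effect; 0% = DMSO-treated cells and -100% = media-only wells without cells; nearly all actives have a fitted effect of over 55% in size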
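750 cells/well, RPMI + 5% FBS; 2 h settle, compound pin-transfer, 48 h at 37 degrees C. CellTiter-Glo 10 min RT, luminescence. Normalized to DMSO and media-only wells.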
HT1080 IDH1KD tx: kills HT-1080 cells with IDH1 knockdown | HT-1080 IDH1 knockdown viability, ATP luminescence, 48 h | Potency, µM (top dose mostly 46.1 µM), for inactives: at the highest dose activity, negative = toxicity, hits mostly cytotoxic | hit rate 2% among 360,000 | AID 686971;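 further: potency means the concentration at half of the fitted maximal effect; 0% = DMSO wells and -100% = cell-free medium wells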
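Knockdown cells (IDH1KD HT-1080) received compounds 2 h after plating at 750 cells/well and were kept 48 h at 37 °C in 5% FBS RPMI. A CellTiter-Glo luminescence read gave % activity for curve fitting.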
DT40 TDP1 CPT: growth inhibition of DT40 Tdp1-/-;hTDP1 cells with camptothecin (screen for TDP1 inhibitors) | hit rate 12% among 420,000 | Potency, µM (doses to about 46.2 µM), for inactives: top-dose activity change, negative = growth inhibition, usual class: inhibitors | chicken DT40 Tdp1-/-;hTDP1 cells + 20 nM CPT, ATP luminescence, 48 h; further: potency means the concentration at half of the fitted maximal effect; nearly all actives have a fitted effect of over 55% in size
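Cell growth measured by CellTiter-Glo luminescence after a minimum 48 h, 37 C compound exposure with 20 nM CPT in Tdp1-knockout DT40 cells stably expressing hTDP1, seeded 400/well; qHTS titration format.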
IL-1B inflam inh: blocks inflammasome-driven IL-1 beta release. THP-1 LPS/ATP IL-1B secretion, AlphaLISA, 16 h; active compounds read low. activity change, % at 57.5 µM. hit rate 4.7% among 360,000. AID 743279; in the data active means activity change below about -50%; inconclusive means mostly about -30% to -49%
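Secreted IL-1B measured by AlphaLISA bead assay after 16 h compound exposure of THP-1 cells; compounds (final up to 57.5 uM) added 1 h before LPS (250 ng/mL) and ATP (1.25 mM) stimulation; lower signal means less secretion.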
An asterisk follows results filed as active; ? = inconclusive; . = not tested or not shown; [ ] = another dose, or the depositor's remark. Unless noted, the call rests on the fitted dose curve; in most records, active means well fitted curve in the direction sought with a large enough effect; inconclusive means small, poorly fitted or top-dose-only effect, or another doubt; inactive means no such curve, though single readings can be large; an effect the other way counts as inactive or inconclusive. Unless noted, on the % scale 0 is the no-effect control and ±100 the full control effect.

SMILES	DT40 TDP1 no CPT	HT1080-NT tox	HT1080 IDH1KD tx	DT40 TDP1 CPT	IL-1B inflam inh
CCOC(=O)c1c(S(=O)(=O)N2CCC(C(=O)NCc3cccc(OC)c3)CC2)c(C)n(C)c1C	6%	.	.	-16%	.
COc1ccccc1CCn1cnc(-c2ccc(Br)cc2)c1C(C)C	18µM*	23µM*	23µM*	15µM*	0
COc1ccc(NCC(O)Cn2c(C)c(C)c3ccccc32)cc1 (stereo unspecified)	?	-13%	?	?	-173*
Cc1ccccc1C1(CC(=O)N2CC3(C)CC2CC(C)(C)C3)CC(=O)N(Cc2cccnc2)C1=O (stereo unspecified)	21µM*	.	.	-14%[9.04 µM]	.
CCCCNC(=O)Cn1c(=O)c2c(ncn2CC)n(Cc2ccccc2)c1=O	?	7%	-2%	-8%	5
COc1ccc(S(=O)(=O)N(C)CC(=O)NCc2cccnc2)cc1	-15%	11%	7%	-5%	11
Nc1cccc2nc3ccccc3cc12	?	18µM*	13µM*	6.5µM*	23
CC1(C(=O)NS(=O)(=O)c2ccc(F)cc2F)CCN1C(=O)C1(c2ccc(Cl)cc2)CC1 (stereo unspecified)	-18%	19%	3%	?	0
Cc1ccccc1NC(=O)CN1C(=O)NC2(CCc3ccccc32)C1=O (stereo unspecified)	-13%	-7%	1%	-4%	-10
COc1ccc(COCCN2CCN(S(=O)(=O)c3ccc(C)cc3)CCC2=O)cc1	?	5%	5%	21µM*	-11
CCCc1c(-c2ccccc2)ncn1Cc1ccccc1OC	5.8µM*	-27%	?	7.3µM*	7
CCOC(=O)CN(c1ccccc1C)S(=O)(=O)c1ccc(Cl)cc1	9%	13%	1%	-20%	-4
O=C(Nc1cccc(-c2cn3ccccc3n2)c1)c1cc2ccccc2oc1=O	3.7µM*	8%	5%	2.1µM*	-80*
Cc1c(CCO)c(=O)oc2n[nH]c(-c3ccccc3)c12	-30%	-2%	-4%	-15%	-61*
Cc1ccc(-c2c(C(=O)N3CCOCC3)oc(=O)c3ccccc23)cc1	-19%	1%	9%	5%	-3
COc1cnc(-c2ccccn2)nc1Oc1ccccc1Cl	?	14%	1%	?	2
CCOC(=O)C1CCN(Cc2cc(C(C)(C)C)c(O)c(C(C)(C)C)c2)CC1	18µM*	7%	1%	?	?
CCC(C(=O)Nc1cccc(C(F)(F)F)c1)c1ccccc1 (stereo unspecified)	?	?	?	?	2
CCc1ccc(S(=O)(=O)c2cn(C)c3cc(F)c(F)cc3c2=O)cc1	?	.	.	-23%	.
CCOc1ccc(OCC)c(NC(=O)C2CCN(S(=O)(=O)c3ccc4c(c3)CC(C)N4C(C)=O)CC2)c1 (stereo unspecified)	?	-1%	6%	?	-18
Cn1c(=O)c(=O)n(C)c2cc([N+](=O)[O-])c(N3CCOCC3)cc21	16%	15%	25%	-5%	15
CCCN(CCC)C(=O)Cn1c(=O)n(-c2ccc(OC)cc2)c(=O)c2ccc(C(=O)NCc3ccc(C)cc3)cc21	16µM*	.	.	?	.
COCCN(Cc1cc2ccc(C)c(C)c2nc1Cl)C(=O)N1CCOCC1	?	0%	21%	?	?
CC1(C)CC2CC(C)(CN2Cc2cccc([N+](=O)[O-])c2)C1 (stereo unspecified)	2%	-1%	5%	-25%	36
CSc1cccc(NC(=O)CN(c2cccc(C)c2)S(C)(=O)=O)c1	?	-3%	-2%	18µM*	-16
SMILES	DT40 TDP1 no CPT	HT1080-NT tox	HT1080 IDH1KD tx	DT40 TDP1 CPT	IL-1B inflam inh
Cc1ccc(C(=O)Nc2cnn(-c3ccc(C(=O)NCc4nc(-c5ccccc5)n[nH]4)cc3)c2)c(C)c1	1.8µM*	.	.	0.92µM*	.
COc1ccccc1CN1C[C@@H]2C[C@@H](c3ccc4nsnc4c3)N3CCC[C@@]23C1=O	23µM*	-19%	-16%	?	-19
NC(=O)c1ccccc1Br	-13%	15%	15%	-1%	40
CCOC(=O)c1ccc(NC(=O)Cn2c(=O)cc(C(F)(F)F)c3c(C)nn(C)c32)cc1	16%	.	.	-12%	.
O=C1/C(=C/c2ccc(O)cc2)CCc2ccc([N+](=O)[O-])cc21	16µM*	11%	7%	?	?
CCOC(=O)N1CCN(C(=O)Cn2ncc3c2-c2ccccc2OC3)CC1	-12%	0%	-3%	?	-20
Cc1cc(NC(=O)c2ccccc2)nc2c1c(=O)oc1ccccc12	?	3%	7%	?	0
C[C@H]1CN([C@@H](C)CO)C(=O)c2cc(Br)cnc2O[C@@H]1CN(C)C(=O)Nc1ccc(C(F)(F)F)cc1	23µM*	-12%	-4%	21µM*	4
COc1ccccc1-c1cnc(C(O)c2ccc(Cl)c(Cl)c2)[nH]1 (stereo unspecified)	16µM*	-27%	?	?	-19
CCn1cc([N+](=O)[O-])c(C(=O)Nc2nc(-c3ccc(C)c(C)c3)c(C)s2)n1	-24%	?	10µM*	?	1
CC(=O)c1c(N2CCCCC2)nc(=O)n(-c2ccccc2)c1C	-3%	2%	-2%	-4%	9
O=C(Nc1ccc(CN2CCCCC2)cc1)c1cccc(Br)c1	?	-18%	-28%	?	-55*
CS(=O)(=O)c1ccc(C(=O)NCCN2C(=O)S/C(=C\c3cccnc3)C2=O)cc1[N+](=O)[O-]	4.6µM*	?	?	3.7µM*	-98*
COc1ccc(Cc2n[nH]c(=S)n2NC(=O)Nc2ccc(Cl)c(Cl)c2)cc1	7.3µM*	0%	-10%	10µM*	-23
Cc1ccc(-c2noc(CCC(=O)NC3CCCc4ccccc43)n2)cc1 (stereo unspecified)	2.3µM*	-27%	-23%	9.2µM*	-12
O=C1C2C3c4ccccc4C(c4ccccc43)C2C(=O)N1c1ccncc1 (stereo unspecified)	16µM*	5%	-1%	21µM*	28
CC(=O)c1sc(Nc2ccc(Oc3ccccc3)cc2)nc1C	21µM*	?	?	?	47
Cc1ccc(-c2cccc(C(=O)NCCc3ccccc3)n2)c2ccccc12	16µM*	-26%	-17%	26µM*	-14

Screens as filed in PubChem BioAssay.
